Data from the supplement of paper PMC6411743.
± gives the standard deviation of the averaged measurements. Of roughly 5,400 targets only a part is listed; those with the largest changes were picked by preference.

Compound: Nc1nc2c(ncn2[C@@H]2O[C@H](COP(=O)(O)OP(=O)(O)OP(=O)(O)O)[C@@H](O)[C@H]2O)c(=O)[nH]1 [guanosine triphosphate]
Assay: NP40-soluble protein abundance relative to vehicle (solubility fold change) (ratio); higher = more soluble protein in presence of GTP
Summary of the method: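 Data come from three independent experiments in which Dounce-homogenised Jurkat crude lysate was treated at eight concentrations from 0.1 to 10 mM. Treatment ran 10 min at room temperature and then 3 min at 37 °C, after which 0.8% NP40 and benzonase were added for 60 min at 4 °C before ultracentrifugation. The supernatant underwent TMT labelling and LC-MS/MS, and vsn-normalised intensities were expressed as fold change against the detergent-processed vehicle in each replicate.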

UniProt O43399, sequence (O43399 whole entry): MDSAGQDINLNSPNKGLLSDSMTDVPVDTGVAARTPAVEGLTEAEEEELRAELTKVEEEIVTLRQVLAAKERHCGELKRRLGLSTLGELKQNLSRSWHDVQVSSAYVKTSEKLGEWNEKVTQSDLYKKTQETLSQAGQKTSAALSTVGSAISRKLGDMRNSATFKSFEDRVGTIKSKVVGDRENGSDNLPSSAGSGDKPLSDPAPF
UniProt O43615, sequence (O43615 whole entry): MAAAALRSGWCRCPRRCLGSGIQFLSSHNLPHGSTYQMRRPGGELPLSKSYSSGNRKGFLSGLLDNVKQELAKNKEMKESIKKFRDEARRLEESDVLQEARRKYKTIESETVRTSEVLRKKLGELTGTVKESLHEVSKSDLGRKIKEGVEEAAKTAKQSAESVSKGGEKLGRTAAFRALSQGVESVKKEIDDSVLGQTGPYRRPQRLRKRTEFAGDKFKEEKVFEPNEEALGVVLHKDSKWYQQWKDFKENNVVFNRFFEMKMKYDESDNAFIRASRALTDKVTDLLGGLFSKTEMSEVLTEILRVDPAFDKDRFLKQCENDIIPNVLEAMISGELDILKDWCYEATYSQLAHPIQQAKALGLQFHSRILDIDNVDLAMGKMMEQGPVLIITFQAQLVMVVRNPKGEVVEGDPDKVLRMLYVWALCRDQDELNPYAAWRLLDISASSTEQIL
UniProt O60870, sequence (O60870 whole entry): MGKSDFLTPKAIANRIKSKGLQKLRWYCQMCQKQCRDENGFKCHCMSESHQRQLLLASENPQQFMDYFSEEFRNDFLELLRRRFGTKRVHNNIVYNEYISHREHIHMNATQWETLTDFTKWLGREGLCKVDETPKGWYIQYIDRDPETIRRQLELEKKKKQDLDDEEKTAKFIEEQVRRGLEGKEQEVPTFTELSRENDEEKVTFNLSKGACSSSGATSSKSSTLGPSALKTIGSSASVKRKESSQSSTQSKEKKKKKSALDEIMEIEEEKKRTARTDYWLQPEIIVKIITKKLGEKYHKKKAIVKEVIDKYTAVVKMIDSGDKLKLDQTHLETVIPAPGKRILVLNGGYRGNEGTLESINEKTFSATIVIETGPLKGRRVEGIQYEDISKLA
UniProt P11388, sequence (P11388 whole entry): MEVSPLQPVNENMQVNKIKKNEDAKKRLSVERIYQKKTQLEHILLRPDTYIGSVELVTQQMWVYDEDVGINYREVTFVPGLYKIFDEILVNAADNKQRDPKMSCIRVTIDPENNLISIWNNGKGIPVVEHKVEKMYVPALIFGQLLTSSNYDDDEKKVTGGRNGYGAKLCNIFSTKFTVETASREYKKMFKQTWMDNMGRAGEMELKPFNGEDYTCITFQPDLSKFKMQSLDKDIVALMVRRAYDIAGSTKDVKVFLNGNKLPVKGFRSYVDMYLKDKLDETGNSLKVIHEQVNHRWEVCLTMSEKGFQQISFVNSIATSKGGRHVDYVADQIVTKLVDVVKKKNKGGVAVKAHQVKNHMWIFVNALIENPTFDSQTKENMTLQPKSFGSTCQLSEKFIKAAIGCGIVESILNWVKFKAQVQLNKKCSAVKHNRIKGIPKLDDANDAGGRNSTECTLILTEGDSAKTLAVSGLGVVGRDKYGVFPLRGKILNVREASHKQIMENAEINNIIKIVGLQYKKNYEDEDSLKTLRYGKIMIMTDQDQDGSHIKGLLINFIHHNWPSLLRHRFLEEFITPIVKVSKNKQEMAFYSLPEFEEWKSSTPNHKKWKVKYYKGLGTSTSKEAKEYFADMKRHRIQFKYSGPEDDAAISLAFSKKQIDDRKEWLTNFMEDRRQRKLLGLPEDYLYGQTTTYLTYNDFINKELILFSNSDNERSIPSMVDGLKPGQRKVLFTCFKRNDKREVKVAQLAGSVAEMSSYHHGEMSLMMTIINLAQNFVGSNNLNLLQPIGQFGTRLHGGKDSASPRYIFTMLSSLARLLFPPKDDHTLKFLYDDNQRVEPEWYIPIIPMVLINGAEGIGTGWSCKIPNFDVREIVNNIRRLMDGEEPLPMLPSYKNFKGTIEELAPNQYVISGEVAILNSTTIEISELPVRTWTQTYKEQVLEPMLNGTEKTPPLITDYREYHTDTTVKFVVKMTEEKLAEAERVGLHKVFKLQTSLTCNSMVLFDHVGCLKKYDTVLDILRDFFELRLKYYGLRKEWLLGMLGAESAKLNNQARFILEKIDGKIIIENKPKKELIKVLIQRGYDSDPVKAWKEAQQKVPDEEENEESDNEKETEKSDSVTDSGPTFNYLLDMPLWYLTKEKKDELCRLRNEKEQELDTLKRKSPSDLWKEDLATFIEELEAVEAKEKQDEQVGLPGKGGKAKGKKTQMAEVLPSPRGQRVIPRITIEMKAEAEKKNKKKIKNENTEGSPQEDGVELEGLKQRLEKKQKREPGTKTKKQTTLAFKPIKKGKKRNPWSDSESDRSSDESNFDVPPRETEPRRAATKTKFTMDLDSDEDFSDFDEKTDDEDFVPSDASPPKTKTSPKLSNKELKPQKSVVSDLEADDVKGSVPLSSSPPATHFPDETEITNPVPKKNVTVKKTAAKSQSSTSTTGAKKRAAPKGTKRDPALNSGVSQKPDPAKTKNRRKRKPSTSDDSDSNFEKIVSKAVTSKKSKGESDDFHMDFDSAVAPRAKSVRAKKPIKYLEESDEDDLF
UniProt P08758, sequence (P08758 whole entry): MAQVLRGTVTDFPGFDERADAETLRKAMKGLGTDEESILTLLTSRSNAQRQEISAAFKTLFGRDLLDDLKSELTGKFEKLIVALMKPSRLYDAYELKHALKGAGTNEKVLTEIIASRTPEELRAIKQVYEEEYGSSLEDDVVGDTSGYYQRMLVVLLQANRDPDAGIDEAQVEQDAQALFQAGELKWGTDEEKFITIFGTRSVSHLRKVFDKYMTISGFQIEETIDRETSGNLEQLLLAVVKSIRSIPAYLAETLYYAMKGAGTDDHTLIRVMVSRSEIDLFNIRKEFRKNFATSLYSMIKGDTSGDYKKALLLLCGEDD
UniProt O60669, sequence (O60669 whole entry): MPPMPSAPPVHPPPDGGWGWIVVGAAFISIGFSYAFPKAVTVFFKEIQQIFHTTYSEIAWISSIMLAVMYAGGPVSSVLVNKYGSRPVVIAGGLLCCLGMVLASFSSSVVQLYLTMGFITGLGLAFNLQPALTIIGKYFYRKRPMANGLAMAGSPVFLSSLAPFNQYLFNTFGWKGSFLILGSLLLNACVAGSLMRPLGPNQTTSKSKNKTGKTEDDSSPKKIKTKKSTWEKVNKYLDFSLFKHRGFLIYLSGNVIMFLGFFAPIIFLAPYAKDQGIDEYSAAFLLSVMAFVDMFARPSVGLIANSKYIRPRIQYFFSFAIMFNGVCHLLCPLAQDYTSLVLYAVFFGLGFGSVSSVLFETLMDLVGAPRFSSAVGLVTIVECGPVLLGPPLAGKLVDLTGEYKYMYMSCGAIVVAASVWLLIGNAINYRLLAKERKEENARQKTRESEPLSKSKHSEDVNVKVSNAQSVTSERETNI
UniProt Q9Y2L5, sequence (Q9Y2L5 whole entry, one chain of several): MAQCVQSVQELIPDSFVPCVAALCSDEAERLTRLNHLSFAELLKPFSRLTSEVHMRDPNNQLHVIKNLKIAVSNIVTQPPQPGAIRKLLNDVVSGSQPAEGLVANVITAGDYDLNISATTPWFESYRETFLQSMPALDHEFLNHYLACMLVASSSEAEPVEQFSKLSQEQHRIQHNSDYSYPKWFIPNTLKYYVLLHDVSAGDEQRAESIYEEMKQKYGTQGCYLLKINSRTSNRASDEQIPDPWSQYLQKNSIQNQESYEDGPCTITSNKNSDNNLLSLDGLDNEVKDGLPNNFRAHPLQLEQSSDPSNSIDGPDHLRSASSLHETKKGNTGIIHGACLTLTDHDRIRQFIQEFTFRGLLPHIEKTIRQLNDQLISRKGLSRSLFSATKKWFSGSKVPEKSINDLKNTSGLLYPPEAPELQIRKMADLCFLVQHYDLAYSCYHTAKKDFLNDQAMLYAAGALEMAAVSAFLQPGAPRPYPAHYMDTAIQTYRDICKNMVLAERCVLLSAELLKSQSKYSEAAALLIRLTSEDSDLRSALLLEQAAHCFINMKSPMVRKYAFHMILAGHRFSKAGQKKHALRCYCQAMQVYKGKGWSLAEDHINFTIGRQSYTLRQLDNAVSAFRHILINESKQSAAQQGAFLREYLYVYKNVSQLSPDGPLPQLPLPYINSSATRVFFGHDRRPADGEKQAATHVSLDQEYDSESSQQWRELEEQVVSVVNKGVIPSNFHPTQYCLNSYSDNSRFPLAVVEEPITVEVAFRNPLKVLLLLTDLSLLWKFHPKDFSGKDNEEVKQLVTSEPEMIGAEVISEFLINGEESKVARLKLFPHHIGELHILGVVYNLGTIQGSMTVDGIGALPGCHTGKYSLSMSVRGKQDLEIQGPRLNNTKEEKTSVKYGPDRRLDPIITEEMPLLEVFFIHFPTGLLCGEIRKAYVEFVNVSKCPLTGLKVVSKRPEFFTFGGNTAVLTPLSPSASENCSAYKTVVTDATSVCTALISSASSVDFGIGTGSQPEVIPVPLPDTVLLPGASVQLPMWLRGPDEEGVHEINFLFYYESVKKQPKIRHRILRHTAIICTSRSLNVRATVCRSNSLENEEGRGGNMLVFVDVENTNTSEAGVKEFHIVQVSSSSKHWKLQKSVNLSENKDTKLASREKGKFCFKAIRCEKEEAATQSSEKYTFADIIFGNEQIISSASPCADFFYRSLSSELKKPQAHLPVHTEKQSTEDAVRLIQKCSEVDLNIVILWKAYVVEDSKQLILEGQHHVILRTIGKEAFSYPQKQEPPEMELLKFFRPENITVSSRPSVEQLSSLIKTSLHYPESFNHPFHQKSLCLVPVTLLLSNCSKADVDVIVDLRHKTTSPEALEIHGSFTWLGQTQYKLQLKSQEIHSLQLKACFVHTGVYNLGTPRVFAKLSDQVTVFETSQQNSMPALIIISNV
UniProt O75531, sequence (O75531 whole entry): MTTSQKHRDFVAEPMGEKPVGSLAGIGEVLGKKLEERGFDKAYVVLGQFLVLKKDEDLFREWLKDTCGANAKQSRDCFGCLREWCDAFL

Target	NP40-soluble protein abundance (concentration: 0.1mM)	NP40-soluble protein abundance (concentration: 0.5mM)	NP40-soluble protein abundance (concentration: 1mM)	NP40-soluble protein abundance (concentration: 2mM)	NP40-soluble protein abundance (concentration: 4mM)	NP40-soluble protein abundance (concentration: 6mM)	NP40-soluble protein abundance (concentration: 8mM)	NP40-soluble protein abundance (concentration: 10mM)
IGHMBP2 (UniProt P38935)	1.07 ± 0.072	1.09 ± 0.1	1.14 ± 0.099	1.26 ± 0.17	1.44 ± 0.26	1.6 ± 0.27	1.7 ± 0.43	1.92 ± 0.48
ARPC1B (UniProt O15143)	1 ± 0.045	1.04 ± 0.056	0.933 ± 0.034	0.942 ± 0.062	0.928 ± 0.056	0.948 ± 0.04	0.923 ± 0.017	0.887 ± 0.012
ANXA5 (UniProt P08758)	0.882 ± 0.07	0.908 ± 0.054	0.878 ± 0.077	0.854 ± 0.076	0.819 ± 0.073	0.843 ± 0.089	0.794 ± 0.081	0.809 ± 0.085
UniProt P27824|P27824-2	0.965 ± 0.034	1 ± 0.013	0.95 ± 0.04	0.928 ± 0.048	0.883 ± 0.061	0.922 ± 0.06	0.906 ± 0.035	0.896 ± 0.051
UniProt P11388|P11388-2|P11388-3|P11388-4	1.06 ± 0.054	1.14 ± 0.036	1.2 ± 0.022	1.43 ± 0.052	1.73 ± 0.1	1.94 ± 0.16	2.01 ± 0.18	2.12 ± 0.15
J3QQJ5|Q9Y2L5 (UniProt Q9Y2L5)	1.09 ± 0.062	1.1 ± 0.12	1.05 ± 0.091	1.03 ± 0.11	1 ± 0.14	0.989 ± 0.13	1.01 ± 0.12	0.981 ± 0.13
RPL21 (UniProt P46778)	0.981 ± 0.092	1 ± 0.082	1.05 ± 0.12	1.01 ± 0.14	0.914 ± 0.2	0.856 ± 0.19	0.72 ± 0.22	0.971 ± 0.23
UniProt P51532|P51532-2|P51532-3|P51532-4|P51532-5|Q9HBD4	1.016 ± 0.0073	1.07 ± 0.045	1.1 ± 0.083	1.15 ± 0.13	1.19 ± 0.15	1.2 ± 0.17	1.24 ± 0.23	1.21 ± 0.21
UniProt P09651|P09651-2	1.03 ± 0.067	1.11 ± 0.082	1.17 ± 0.11	1.16 ± 0.065	1.16 ± 0.08	1.22 ± 0.089	1.3 ± 0.22	1.25 ± 0.16
SLC16A7 (UniProt O60669)	1.09 ± 0.034	0.98 ± 0.24	1.143 ± 0.0046	1.06 ± 0.15	1.1 ± 0.079	0.966 ± 0.15	1.12 ± 0.089	1.05 ± 0.16
UniProt O75143|O75143-2|O75143-5	0.993 ± 0.038	0.996 ± 0.042	1.01 ± 0.065	1.02 ± 0.081	0.967 ± 0.024	0.959 ± 0.088	0.937 ± 0.058	0.947 ± 0.041
UniProt O60488|O60488-2|D6RD96	1.02 ± 0.028	1.08 ± 0.053	0.9363 ± 0.0046	0.939 ± 0.066	0.908 ± 0.045	0.905 ± 0.049	0.894 ± 0.039	0.843 ± 0.086
KIN (UniProt O60870)	0.9988 ± 0.0042	0.993 ± 0.013	0.9497 ± 0.0058	0.929 ± 0.029	0.916 ± 0.021	0.908 ± 0.024	0.9015 ± 0.007	0.885 ± 0.053
AKR1A1 (UniProt P14550)	0.93 ± 0.035	0.912 ± 0.034	0.888 ± 0.04	0.876 ± 0.037	0.873 ± 0.047	0.849 ± 0.04	0.831 ± 0.088	0.825 ± 0.08
K7EQW8|P67936|K7ERG3 (UniProt P67936)	0.803 ± 0.15	0.716 ± 0.089	1.39 ± 0.5	1.19 ± 0.29	1.27 ± 0.27	1.27 ± 0.21	1.15 ± 0.34	1.83 ± 0.49
UniProt O75582|A0A0A0MQV2	1.05 ± 0.079	1.06 ± 0.059	0.965 ± 0.044	0.965 ± 0.068	0.979 ± 0.083	0.965 ± 0.056	0.934 ± 0.031	0.912 ± 0.044
TIMM23 (UniProt O14925)	0.979 ± 0.016	0.902 ± 0.037	0.856 ± 0.016	0.892 ± 0.02	0.904 ± 0.043	0.877 ± 0.026	0.838 ± 0.046	0.898 ± 0.042
GLRX3 (UniProt O76003)	0.92 ± 0.052	0.946 ± 0.058	0.934 ± 0.068	0.882 ± 0.088	0.864 ± 0.075	0.885 ± 0.085	0.885 ± 0.035	0.871 ± 0.081
UniProt O43399|O43399-5|O43399-7	0.814 ± 0.11	0.76 ± 0.039	1 ± 0.15	0.946 ± 0.028	0.91 ± 0.03	0.916 ± 0.033	0.875 ± 0.16	1.08 ± 0.15
ZKSCAN1 (UniProt P17029)	0.9748 ± 0.0051	0.986 ± 0.034	0.987 ± 0.047	0.958 ± 0.024	0.963 ± 0.015	0.978 ± 0.026	1 ± 0.075	0.993 ± 0.041
BANF1 (UniProt O75531)	1.42 ± 0.34	2.98 ± 1.1	5.2 ± 3	5.54 ± 3.3	5.21 ± 3.3	5.08 ± 3	4.35 ± 2	5.71 ± 3.2
GNL1 (UniProt P36915)	1.05 ± 0.023	1.03 ± 0.019	0.972 ± 0.033	0.95 ± 0.015	0.9647 ± 0.0095	0.944 ± 0.02	0.959 ± 0.045	0.906 ± 0.061
LGALS1 (UniProt P09382)	0.889 ± 0.036	0.886 ± 0.037	0.885 ± 0.042	0.789 ± 0.055	0.813 ± 0.11	0.822 ± 0.067	0.821 ± 0.03	0.809 ± 0.055
UniProt P23025|F2Z2T2	1.07 ± 0.044	1.08 ± 0.049	1.21 ± 0.054	1.02 ± 0.1	1.05 ± 0.074	1.08 ± 0.14	1.12 ± 0.028	1.08 ± 0.097
TIMM44 (UniProt O43615)	0.992 ± 0.035	0.989 ± 0.041	0.993 ± 0.057	0.946 ± 0.058	0.954 ± 0.09	0.914 ± 0.082	0.946 ± 0.058	0.93 ± 0.064
PPIF (UniProt P30405)	0.881 ± 0.08	0.902 ± 0.067	0.863 ± 0.064	0.876 ± 0.078	0.853 ± 0.091	0.868 ± 0.087	0.836 ± 0.11	0.887 ± 0.079
UniProt P12931|P12931-2	1.05 ± 0.05	1.05 ± 0.063	0.955 ± 0.018	0.9845 ± 0.0092	0.905 ± 0.063	0.896 ± 0.015	0.894 ± 0.052	0.837 ± 0.074
UniProt O95758-2|O95758-6|O95758|O95758-1|O95758-4|O95758-5|O95758-7	1.02 ± 0.074	0.974 ± 0.052	1.02 ± 0.064	1.05 ± 0.11	0.994 ± 0.088	0.972 ± 0.05	0.959 ± 0.058	0.951 ± 0.038
J3KPP4|O95232|H0YA81 (UniProt O95232)	1.13 ± 0.027	1.45 ± 0.062	1.54 ± 0.1	1.54 ± 0.095	1.56 ± 0.12	1.63 ± 0.13	1.72 ± 0.19	1.74 ± 0.18
UniProt P28907	0.92 ± 0.058	0.876 ± 0.075	0.927 ± 0.063	0.902 ± 0.091	0.891 ± 0.088	0.925 ± 0.088	0.895 ± 0.1	0.894 ± 0.058
